Screens: PubChem BioAssay, National Center for Advancing Translational Sciences (NCATS)
JMJD2A Tudor – qHTS Assay for Inhibitors of JMJD2A-Tudor Domain. Lysine-specific demethylase 4A (Homo sapiens), O75164. AlphaScreen JMJD2A-Tudor / H3K4me3 peptide binding. Potency, µM (series often up to 114 µM), for the others: at the highest dose activity change, negative = inhibition, actives largely listed as inhibitors. hit rate 4.4% among 390,000. AID 504339, 2011; also: % is scaled to controls: 0 for no effect and ±100 for the full control effect; nearly all actives have a fitted effect of over 50% in size
G9a inh – qHTS Assay for Inhibitors of Histone Lysine Methyltransferase G9a. Histone-lysine N-methyltransferase EHMT2 (Homo sapiens), Q96KQ7. G9a H3K9 monomethylation, AlphaScreen, 2 h. Potency, µM (series often up to 102 µM), for inactives: at the top dose activity, negative = inhibition, actives largely listed as inhibitors. hit rate 8.8% among 350,000. AID 504332, 2011; also: % is scaled to controls: 0 for no effect and ±100 for the full control effect; nearly all actives have a fitted effect of over 75% in size
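Signal arises when biotinylated H3K9 peptide, once monomethylated, bridges streptavidin donor and antibody-captured acceptor beads. Enzyme at 20 nM was preincubated 15 min with test compounds; peptide 500 nM and SAM 20 uM then reacted for 2 h.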
L3MBTL1 inh – qHTS Assay for the Inhibitors of L3MBTL1 | AID 485360, 2010 | Potency, µM (highest dose often 57.1 µM), for the others: top-dose activity, negative = inhibition, most hits filed as inhibitors | AlphaScreen L3MBTL1–H3K9me1 peptide binding | hit rate 0.66% among 230,000; also: % is scaled to controls: 0 for no effect and ±100 for the full control effect; nearly all actives have a fitted effect of over 60% in size
Target sequence (Q9Y468 whole entry, looked up): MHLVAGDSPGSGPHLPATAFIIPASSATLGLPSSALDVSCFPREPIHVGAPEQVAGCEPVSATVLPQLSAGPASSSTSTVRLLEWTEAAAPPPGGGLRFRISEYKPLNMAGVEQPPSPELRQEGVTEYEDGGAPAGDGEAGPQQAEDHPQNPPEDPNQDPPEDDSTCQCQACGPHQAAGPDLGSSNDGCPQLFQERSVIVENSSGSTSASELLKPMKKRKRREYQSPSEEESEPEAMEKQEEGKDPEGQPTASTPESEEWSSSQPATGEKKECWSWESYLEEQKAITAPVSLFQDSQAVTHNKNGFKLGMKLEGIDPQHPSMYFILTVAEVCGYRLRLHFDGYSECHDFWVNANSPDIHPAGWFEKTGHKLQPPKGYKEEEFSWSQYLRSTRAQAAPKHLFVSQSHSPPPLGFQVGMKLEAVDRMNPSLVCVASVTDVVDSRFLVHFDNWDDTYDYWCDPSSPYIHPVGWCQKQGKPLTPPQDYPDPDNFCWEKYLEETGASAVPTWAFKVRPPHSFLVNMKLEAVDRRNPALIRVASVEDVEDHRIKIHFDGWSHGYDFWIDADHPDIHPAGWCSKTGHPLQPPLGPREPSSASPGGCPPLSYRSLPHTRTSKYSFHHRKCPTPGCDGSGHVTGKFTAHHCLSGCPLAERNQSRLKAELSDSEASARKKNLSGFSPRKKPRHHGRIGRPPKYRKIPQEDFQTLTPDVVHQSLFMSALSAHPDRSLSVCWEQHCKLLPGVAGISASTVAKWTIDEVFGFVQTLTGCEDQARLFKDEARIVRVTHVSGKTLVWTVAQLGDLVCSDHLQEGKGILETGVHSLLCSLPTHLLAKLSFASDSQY
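First, the protein-peptide complex forms for 30 min at room temperature (L3MBTL1 50 nM, biotinylated H3K9me1 peptide 75 nM). Next, compounds are pin-transferred and incubated 30 min. Finally, AlphaScreen beads are added and read after 30 min.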
Sfp PPTase inh – qHTS Assay for Inhibitors of Bacillus subtilis Sfp phosphopantetheinyl transferase (PPTase). hit rate 3.5% among 310,000. Biochemical Sfp PPTase activity, qHTS. Potency, µM, for the others: largest response in the series, negative = inhibition, hits mostly inhibitors. 4'-phosphopantetheinyl transferase ffp (Bacillus subtilis), Q9F4F7;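 also: the enzyme is Sfp with the accession as filed and its product quenches rhodamine fluorescence; 0% = enzyme reaction without inhibitor and -100% = no enzyme wells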
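With Hepes-Na pH 7.6 buffer containing 10 mM MgCl2, Sfp (15 nM) modified BHQ-2-YbbR (12.5 uM) using rhodamine-CoA (5 uM). Two reads 30 minutes apart at 525/598 nm yielded each well's rate.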
BAZ2B inh – qHTS Assay for Inhibitors of BAZ2B; AlphaScreen BAZ2B-H3K14Ac peptide displacement; Bromodomain adjacent to zinc finger domain protein 2B (Homo sapiens), Q9UIF8; AID 504333, 2011; hit rate 4.4% among 360,000; Potency, µM (series often up to 114 µM), inactives show at the highest dose activity change, negative = inhibition, usual class: inhibitors; also: % is scaled to controls: 0 for no effect and ±100 for the full control effect; nearly all actives have a fitted effect of over 60% in size
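Compounds, titrated to a top concentration of 110 uM, were incubated 30 min at room temperature with preformed BAZ2B/acetyl-K14 H3 peptide complex (50 nM each). Proximity signal was measured by AlphaScreen after 20 min with beads.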
HP1b chromo inh – HTS for Inhibitors of HP1-beta Chromodomain Interactions with Methylated Histone Tails | Potency, µM (highest dose often 114 µM), inactives show at the highest dose activity change, negative = inhibition, most hits filed as inhibitors | Chromobox protein homolog 1 (Homo sapiens), P83916 | hit rate 0.56% among 390,000 | AID 540317, 2011 | AlphaScreen HP1-beta / biotin-H3K9me3 peptide binding; also: nearly all actives have a fitted effect of over 70% in size
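AlphaScreen: HP1-beta (50 nM) preformed 30 min with biotin-H3(1-18)K9me3 peptide (50 nM) in PBS pH 7.4, 0.01% Tween-20. Compound added for 30 min at RT, then streptavidin donor/nickel chelate acceptor beads (10 ug/mL) for 30 min.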
The depositor's hits bear a star; ? = inconclusive; . = not tested or not shown; [ ] = dose if it differs, or a comment. Most compounds without a hit are left out; they make up all but 12% or so of the library. Calls follow the shape of the dose curve; as a rule, active = well fitted curve in the direction sought with a large enough effect; inconclusive = small, poorly fitted or top-dose-only effect, or another doubt; inactive = no such curve, though single readings can be large; an effect the other way counts as inactive or inconclusive. Potency is read from the fitted curve at half-maximal effect.

SMILES	JMJD2A Tudor	G9a inh	L3MBTL1 inh	Sfp PPTase inh	BAZ2B inh	HP1b chromo inh
COC(=O)c1cccc(NC(=O)CN2CCN(c3ccc(OC)cc3)CC2)c1	?	?	-10%	9%	-13%	-1%
O=C(N/N=C/c1ccccn1)c1ccc(N/N=C/c2ccccn2)cc1	5%	?	28%	-15%	-6%	49%
Clc1cccc(OCCN2CCNCC2)c1	18µM*	14µM*	6%	-21%	-33%	?
O=C(CCc1nc2ccccc2c(=O)[nH]1)Nc1nc(-c2cccs2)cs1	-19%	45µM*	-1%	.	2%	-14%
Cc1ccc(C(=O)NC(=S)NNC(=O)c2ccccc2[N+](=O)[O-])cc1	56µM*	8.9µM*	99%	45µM*	3%	-26%
COc1ccc2cc1Oc1cc3c(cc1OC)CC[N+](C)(C)C3Cc1ccc(cc1)Oc1c(OC)c(OC)cc3c1C(C2)[N+](C)(C)CC3 (stereo not drawn)	.	?	.	-5%	.	.
S=C(NCCCn1ccnc1)NC1CCCCC1	-4%	6%[59 µM]	0%	22%	-37%	33%
O=C(Nc1ccc(F)cc1)c1nc[nH]c1C(=O)O	10µM*	-4%[2.33 µM]	.	-2%	4.5µM*	96%
Cc1cc(N2CCOCC2)ccc1/C=C1\NC(=O)N(Cc2ccccc2)C1=O	-7%	50µM*	3%	4%	-29%	36%
COc1ccc([N+](=O)[O-])cc1NS(=O)(=O)c1cccc(C(=O)O)c1	32µM*	-49%	3%	8%	-16%	21%
CCc1ccc2[nH]c(=O)c(CN(Cc3cccs3)Cc3nnnn3Cc3ccccc3)cc2c1	-27%[57.1 µM]	.	.	.	.	13%[57 µM]
COc1ccc(C2CC(=O)c3cc(-c4nc(-c5cccc([N+](=O)[O-])c5)cs4)c(=O)n(-c4cccc(C)c4)c3C2)cc1 (stereo not drawn)	-25%	16µM*	.	.	-19%	20%
CCS(=O)(=O)Nc1cc(-c2nc3cccnc3s2)ccc1C	1%	50µM*	-3%	-3%	9%	23%
CC(=O)N/C(=C\c1ccc2c(c1)OCO2)C(=O)NC(C(=O)O)c1ccccc1 (stereo not drawn)	-11%	89µM*	.	15%	-18%	8%
Cc1ccc(C)c(OCC(=O)Nc2c(C)n(C)n(-c3ccccc3)c2=O)c1	-15%	1%[12.7 µM]	5%	.	1%	24%
CC(=O)N1CCCc2cc(S(=O)(=O)N3CCC(C(=O)NCc4cccc(C)c4)CC3)ccc21	-17%	10%[59 µM]	.	.	2%	15%[57 µM]
CC(=O)N1CCN(CC(O)COc2ccc(Br)cc2)CC1 (stereo not drawn)	18µM*	8.9µM*	6%	-22%	56µM*	?
CN1C(=O)CC(c2ccco2)Sc2ccccc21 (stereo not drawn)	-28%	10%[2.33 µM]	-5%	13%	?	-7%
O=C(Cc1ccccc1)NCCS(=O)(=O)N1CCN(c2ccccc2)CC1	-19%	50µM*	-8%	.	6%	1%
COc1ccc(/C=C/C(=O)NC(=S)Nc2ccc(S(=O)(=O)Nc3cc(C)on3)cc2)cc1	-28%	40µM*	.	-1%	-25%	-7%
CC(OC(=O)c1cccc(Cl)c1)C(=O)NC1CCCCC1C (stereo not drawn)	5%	1%	.	5%	-3%	34%
CCCCCN1C=CC=C/C1=C\C=C(C#N)C#N	-24%	?	-14%	-3%	?	-10%
COc1ccc(NC(=S)NC23CC4CC(CC(C4)C2)C3)cc1OC	-5%	21%	.	32%	-18%	38%
O=S1(=O)CCOC[C@H](Cc2ccccc2)N1Cc1ccc(Cl)cc1	2%	.	.	.	.	51%
Cc1c(Cl)cccc1NC(=S)N1CCCN(Cc2ccc(F)cc2)C1	-24%	60%[59 µM]	.	19%	-33%	29%
SMILES	JMJD2A Tudor	G9a inh	L3MBTL1 inh	Sfp PPTase inh	BAZ2B inh	HP1b chromo inh
COC(=O)Nc1sc2c(c1C(=O)NCc1ccco1)CCCC2	-27%	-34%	10%	79µM*	?	12%
COC(=O)C1=C(C)OC(N)=C(C#N)C1c1ccccc1 (stereo not drawn)	-8%[57.1 µM]	-5%[2.33 µM]	.	0%	1%	62%
CCN1C(=O)C2(c3ccccc31)c1c(oc3ccccc3c1=O)C(=O)N2CCOC (stereo not drawn)	0%	-6%[59 µM]	.	.	0%	60%
COc1ccc(C)cc1NC(=O)c1cc(S(=O)(=O)N2CCC(C)CC2)ccc1F	-25%	8%[59 µM]	.	.	2%	23%
Cc1ccc(Nc2ccc(N3CCN(C(=O)c4cccc([N+](=O)[O-])c4)CC3)nn2)cc1	-29%	-5%[59 µM]	.	.	-34%	8%
COC(=O)c1ccc(NC(=O)CCn2cccc2)cc1	-26%	-14%[59 µM]	0%	11%	?	5%
Cn1nnc2c(N3CCN(c4ccccc4F)CC3)ncnc21	-7%	-7%[59 µM]	.	.	-7%	26%
O=C(CN1CCN(c2ccccc2F)CC1)c1ccc2cc[nH]c2c1	-31%	25µM*	0%	-11%	4%	32%
Cc1ccc(NC(=O)C(Cc2ccccc2)N2Cc3ccccc3C2=O)cc1Cl (stereo not drawn)	-30%	-13%[59 µM]	.	.	0%	27%
COc1ccc(CN2CCC(N3CC(C)OC(C)C3)CC2)c(OC)c1OC (stereo not drawn)	20µM*	.	4%	56µM*	?	?
O=[N+]([O-])C1=CC=C2C(=NC3(CCCCC3)N2O)C1=NCCO	-16%	?	-12%	40µM*	50µM*	-34%
Cc1ccc([N+](=O)[O-])cc1S(=O)(=O)Nc1ccc(C(=O)N(C)C)cc1	6%	3%	2%	18%	-34%	54%
O=C(NCC(c1ccco1)N1CCCCC1)c1ccc2c(c1)S(=O)(=O)c1ccccc1C2=O (stereo not drawn)	?	40µM*	.	-1%	?	6%
N#Cc1c(NC(=O)CSc2n[nH]c(Cc3ccccc3)n2)oc(-c2ccccc2)c1-c1ccccc1	?	3.5µM*	-19%	1%	-37%	-2%
FC(F)(F)c1ccccc1-c1nc(NC2CC2)c2ccccc2n1	.	9%[0.501 µM]	.	14%	.	.
Cc1ccc(CNS(=O)(=O)c2c(C(=O)N3CCC(C)CC3)c(C)n(C)c2C)cc1	-28%	2%[59 µM]	.	.	-28%	9%
Cc1ccc(CN2CCc3nc(SCC(=O)Nc4cccc(C)c4C)[nH]c(=O)c3C2)cc1	-12%	-6%[59 µM]	.	.	-4%	28%
Cc1ccc(-c2nc(CNC(=O)c3ccco3)cs2)cc1	-1%	50µM*	.	-4%	-16%	34%
